Laboratory results from PubChem BioAssay AID1159580 (chemical genetic matrix, 2015).
Values joined by “and” are separate entries in the source; they are usually repeats but may differ in a detail not shown here. Equal entries are not always repeated. About 2,000 (36%) of roughly 5,500 compounds were called active. About 18% were inconclusive and are not listed. No stated cut-off is given here; in the data, active means normalized growth mostly below about 0.91 (no sharp cut-off); inconclusive means no clear call, values can overlap the other calls; inactive means mostly above about 0.92. Some of the results follow.

Assay: chemical genetic growth profiling, strain panel (AID 1159580);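 further: tested at 20 µM; growth read once vehicle control cultures reached saturation at 30 °C; 1 = growth at the plate median or of vehicle wells; lower values mean less growth of the strain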
Conditions: S. cerevisiae deletion strains, growth OD

Measured: normalized growth

Cc1cc(C)nc(NS(=O)(=O)c2ccc(N)cc2)n1
inactive: locus YAL013W, strain DEP1, active compounds read low 0.998 | locus YAL021C, strain ccr4, active compounds read low 0.957 | locus YAL026C, strain drs2, active compounds read low 0.974 | locus YAL030W, strain snc1, active compounds read low 0.972 | locus YBL061C, strain skt5, active compounds read low 0.985 | locus YBR009C, strain hhf1, active compounds read low 0.934 | locus YBR021W, strain FUR4, active compounds read low 1.01 | locus YBR023C, strain chs3, active compounds read low 0.982 | locus YBR171W, strain sec66, active compounds read low 0.989 | locus YBR229C, strain ROT2, active compounds read low 0.999 | locus YBR231C, strain swc5, active compounds read low 0.998 | locus YBR279W, strain paf1, active compounds read low 0.982 | locus YCL011C, strain gbp2, active compounds read low 0.96 | locus YCL016C, strain dcc1, active compounds read low 0.966 | locus YCL029C, strain bik1, active compounds read low 0.981 | locus YCL069W, strain vba3, active compounds read low 0.969 | locus YCR088W, strain abp1, active compounds read low 0.965 | locus YDL005C, strain med2, active compounds read low 0.969 | locus YDL035C, strain GPR1, active compounds read low 0.988 | locus YDL040C, strain nat1, active compounds read low 0.98 | locus YDL074C, strain BRE1, active compounds read low 1.01 | locus YDL101C, strain DUN1, active compounds read low 0.99 | locus YDL134C, strain PPH21, active compounds read low 0.996 | locus YDL185W, strain tfp1, active compounds read low 0.938 | locus YDL192W, strain arf1, active compounds read low 0.963 | locus YDR001C, strain nth1, active compounds read low 0.963 | locus YDR069C, strain doa4, active compounds read low 0.991 | locus YDR101C, strain arx1, active compounds read low 1 | locus YDR137W, strain rgp1, active compounds read low 0.981 | locus YDR150W, strain NUM1, active compounds read low 0.999 | locus YDR159W, strain sac3, active compounds read low 0.914 | locus YDR162C, strain NBP2, active compounds read low 0.981 | locus YDR195W, strain ref2 0.959 | locus YDR297W, strain sur2, active compounds read low 0.983 | locus YDR318W, strain mcm21, active compounds read low 0.964 | locus YDR334W, strain swr1, active compounds read low 0.985 | locus YDR335W, strain msn5, active compounds read low 0.977 | locus YDR388W, active compounds read low 0.967 | locus YDR392W, strain spt3, active compounds read low 0.91 | locus YDR502C, strain sam2, active compounds read low 0.98 | locus YEL003W, strain gim4, active compounds read low 0.967 | locus YEL037C, strain rad23, active compounds read low 0.983 | locus YEL061C, strain CIN8 (second series), active compounds read low 0.972 | locus YEL061C, strain CIN8, active compounds read low 1 | locus YER015W, strain faa2, active compounds read low 0.996 | locus YER016W, strain bim1, active compounds read low 0.96 | locus YER110C, active compounds read low 0.99 | locus YER111C, strain swi4, active compounds read low 0.965 | locus YER155C, strain BEM2 (second series), active compounds read low 1.01 | locus YER155C, strain BEM2, active compounds read low 0.996 | locus YER167W, strain BCK2, active compounds read low 0.995 | locus YFR010W, strain ubp6, active compounds read low 0.996 | locus YGL078C, strain dbp3, active compounds read low 0.977 | locus YGL086W, strain mad1, active compounds read low 1 | locus YGL167C, strain pmr1, active compounds read low 0.977 | locus YGL173C, strain kem1, active compounds read low 0.979 | locus YGL227W, strain vid30, active compounds read low 0.988 | locus YGL240W, strain doc1, active compounds read low 1.01 | locus YGL248W, strain PDE1, active compounds read low 0.998 | locus YGL253W, strain hxk2, active compounds read low 0.968 | locus YGR135W, strain pre9, active compounds read low 0.995 | locus YGR229C, strain SMI1, active compounds read low 0.989 | locus YGR252W, strain gcn5, active compounds read low 1.17 | locus YHR013C, strain ard1, active compounds read low 0.92 | locus YHR027C, strain rpn1, active compounds read low 0.973 | locus YHR030C, strain SLT2, active compounds read low 0.995 and 0.954 | locus YHR079C, strain IRE1 (second series), active compounds read low 0.97 | locus YHR079C, strain IRE1, active compounds read low 0.981 | locus YHR094C, strain hxt1, active compounds read low 0.968 | locus YHR129C, strain ARP1, active compounds read low 0.997 | locus YHR142W, strain chs7, active compounds read low 0.968 | locus YHR200W, strain rpn10, active compounds read low 0.98 | locus YIL066C, strain RNR3, active compounds read low 1.01 | locus YIL073C, strain SPO22, active compounds read low 0.842 | locus YIL125W, strain kgd1, active compounds read low 0.954 | locus YIR030C, strain dcg1, active compounds read low 0.983 | locus YJL092W, strain hpr5, active compounds read low 0.981 | locus YJL095W, strain BCK1 (second series), active compounds read low 0.983 | locus YJL095W, strain BCK1, active compounds read low 1.02 and 0.967 | locus YJL115W, strain asf1, active compounds read low 0.968 | locus YJL129C, strain trk1, active compounds read low 0.98 | locus YJL134W, strain LCB3, active compounds read low 0.985 | locus YJL154C, strain vps35, active compounds read low 0.978 | locus YJL164C, strain tpk1, active compounds read low 0.963 | locus YJL166W, strain qcr8, active compounds read low 1.01 | locus YJL168C, strain set2, active compounds read low 0.977 | locus YJL187C, strain SWE1 (second series), active compounds read low 0.987 | locus YJR043C, strain POL32, active compounds read low 1
